Source: PubChem BioAssay (NCI)
Compounds without any hit were thinned out: in the full panel of roughly 83,000, 20% have a hit.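 Plates (96-well) were seeded with cells, treated with compound at one concentration, and incubated for 48 hours before percent growth was determined.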 Values without a mark were called inactive. Activity calls are given as the source filed them. The calls were made as follows: active = growth percent below 10; inactive = the rest.

Legend:
Experiment in all cases: NCI-60 one-dose screen, 48 h (100 = growth as untreated, 0 = no growth, -100 = all killed)
[1] = tested on: HCT-15 colon; conditions: 10 µM unless noted
[2] = tested on: HT29 colon; conditions: 10 µM unless noted
[3] = tested on: SNB-75 CNS; conditions: 10 µM unless noted
[4] = tested on: SNB-19 CNS; conditions: 10 µM unless noted
[5] = tested on: U251 CNS; conditions: 10 µM unless noted
[6] = tested on: PC-3 prostate; conditions: 10 µM unless noted
[7] = tested on: SK-MEL-5 melanoma; conditions: 10 µM unless noted
[8] = tested on: UACC-62 melanoma; conditions: 10 µM unless noted
[9] = tested on: LOX IMVI melanoma; conditions: 10 µM
[10] = tested on: SK-MEL-28 melanoma; conditions: 10 µM unless noted
[11] = tested on: SK-MEL-2 melanoma; conditions: 10 µM unless noted
[12] = tested on: SN12C renal; conditions: 10 µM unless noted
[13] = tested on: UO-31 renal; conditions: 10 µM unless noted
[14] = tested on: TK-10 renal; conditions: 10 µM unless noted
[15] = tested on: CAKI-1 renal; conditions: 10 µM unless noted
[16] = tested on: A498 renal; conditions: 10 µM unless noted
[17] = tested on: CCRF-CEM leukemia; conditions: 10 µM unless noted
[18] = tested on: MOLT-4 leukemia; conditions: 10 µM unless noted
[19] = tested on: EKVX NSCLC; conditions: 10 µM unless noted
[20] = tested on: ACHN renal; conditions: 10 µM unless noted

SMILES	growth [1]	growth [2]	growth [3]	growth [4]	growth [5]	growth [6]	growth [7]	growth [8]	growth [9]	growth [10]	growth [11]	growth [12]	growth [13]	growth [14]	growth [15]	growth [16]	growth [17]	growth [18]	growth [19]	growth [20]
CC1(O)CCCCCC1	102%	110%	86.3%	97.6%	101%	103%	101%	100%	94.2%	106%	105%	99.9%	82.6%	99.5%	101%	75.3%	92.7%	92.8%		
CCN1/C(=C/C(C)=C/c2sc3ccc4ccccc4c3[n+]2CC)Sc2ccc3ccccc3c21	-81.8% (active)	-80.6% (active)	-94.3% (active)	-96.5% (active)	-94.1% (active)	-84% (active)	-97.6% (active)	-96.6% (active)	-73.9% (active)	-98.3% (active)	-93.5% (active)		-89.8% (active)	-97.3% (active)		-98.3% (active)		-43.6% (active)	-90.8% (active)	-97.2% (active)
O=C(c1ccccc1)C(Br)C(Br)c1ccccc1 (stereo not given)	86%	-52.9% (active)	96.9%	102%	68.6%	55.3%	107%	108%	-55.3% (active)	111%	75.5%	104%		103%	-50.2% (active)	88.4%	-14% (active)	47.5%	108%	
Cc1ccc(Nc2ccc(O)c3c2C(=O)c2c(O)ccc(Nc4ccc(C)cc4)c2C3=O)cc1	94.8%	106%	99.4%	91.6%	99.8%	90.7%	91.7%	105%	96.9%	112%	118%	106%	82.7%		92.9%	97.4%	95.5%	109%		100%
O=C/C=C/c1ccc([N+](=O)[O-])cc1	105%	97.6%	98.9%	95.3%	95.5%	98.7%	102%	98.2%	83.8%	113%	103%	102%	84.2%	99.9%	100%	78.6%	87.6%	82.1%		112%
CCCCN(CCCC)CCCCCCCCCCO	94.3%	89.2%	101%	110%	102%	115%	103%	114%	95.2%	112%	86.9%	107%	81.3%	93.6%	105%	123%	98%	83%		97.1%
CN(Cc1ccccc1)c1ccc(SC#N)cc1	71.8%	52.3%	81.3%	93.3%	73.4%	27.4%	98.2%	97%	45%	101%	98.4%	103%	37.7%	95.8%	98.9%	93%	10.8%	55.4%		78.8%
OC(c1cc(C23CC4CC(CC(C4)C2)C3)nc2c(Cl)cc(Cl)cc12)C1CCCCN1 (stereo not given)	-65.7% (active)	-89.8% (active)	-82% (active)	-58.4% (active)	-88.5% (active)	-84.5% (active)	9.05% (active)	-44.1% (active)	-51.2% (active)	-79.8% (active)	-73.5% (active)		-83.3% (active)	-88.1% (active)	-54.5% (active)	-1.09% (active)	-45.3% (active)	-53.2% (active)	-33.6% (active)	-70.1% (active)
CCCCCCCCCCCCCCCc1ccc(C(=O)C[n+]2ccccc2)cc1	-48.6% (active)	-39.3% (active)	-55% (active)	-84.1% (active)	-42.2% (active)	-90.7% (active)	-31.6% (active)	-27.6% (active)	-55.9% (active)	-14.5% (active)	-80.9% (active)	-60.7% (active)	-97.2% (active)			41.1%	-62.1% (active)	-76.3% (active)	-51.6% (active)	-49.3% (active)
